Screens: PubChem BioAssay, National Center for Advancing Translational Sciences (NCATS)
Rows were chosen to be rich in hits. Some 19% of all compounds tested hit in one or more screens of this group.
HT1080 IDH1KD tx: qHTS for induction of synthetic lethality in tumor cells producing 2HG: qHTS for the HT-1080-IDH1KD cell line. HT-1080 IDH1 knockdown viability, ATP luminescence, 48 h. Potency, µM (titrated, usually from 46.1 µM), hits mostly cytotoxic. actives 2% (n = 360,000)
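Assay cells: HT-1080 with IDH1 knockdown, 750 per well, RPMI/5% FBS. Exposure: 48 h at 37 °C following 2 h pre-incubation. Read: CellTiter-Glo luminescence; fitted concentration-response, curve class assigned.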
HT1080-NT tox: qHTS for induction of synthetic lethality in tumor cells producing 2HG: qHTS for the HT-1080-NT fibrosarcoma cell line | HT-1080-NT fibrosarcoma viability, CellTiter-Glo ATP luminescence, 48 h | Potency, µM (doses to about 46.1 µM), hits mostly cytotoxic | actives 1.6% (n = 360,000) | AID 686970, 2013;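 also: NT is the 2HG producing partner of a matched IDH1 knockdown line; nearly all actives have a fitted effect of over 55% in size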
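A 48-hour cytotoxicity screen used HT-1080-NT cells plated 2 hours before compound delivery. ATP-based CellTiter-Glo luminescence measured viability, normalized to DMSO and no-cell controls.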
ELG1 repair inh: qHTS screen for small molecules that inhibit ELG1-dependent DNA repair in human embryonic kidney (HEK293T) cells expressing luciferase-tagged ELG1 | HEK293T ELG1-luciferase reporter, luminescence, 16 h; DNA damage induced by 5-fluorouridine | Potency, µM (top dose mostly 46.1 µM), actives largely listed as inhibitors | actives 2.3% (n = 330,000); also: nearly all actives have a fitted effect of over 55% in size
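5-Fluorouridine DNA damage + compound/DMSO, 2,000 cells/well, 16 h, 37 °C/5% CO2. ONE-Glo, 30 min RT, luminescence. Readout = decrease in reporter signal.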
IL-1B inflam inh: qHTS for Inhibitors of Inflammasome Signaling: IL-1-beta AlphaLISA Primary Screen; THP-1 LPS/ATP IL-1B secretion, AlphaLISA, 16 h; active compounds read low; activity change, % at 57.5 µM; actives 4.7% (n = 360,000); in the data active = activity change below about -50%; inconclusive = mostly about -30% to -49%
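THP-1 cells pretreated 1 hr with compounds (up to 57.5 uM final), then stimulated with LPS (250 ng/mL final) plus ATP (1.25 mM final); secreted IL-1B measured by AlphaLISA after 16 hr, decreased signal indicating inhibition.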
DT40 TDP1 no CPT: qHTS for Inhibitors of human tyrosyl-DNA phosphodiesterase 1 (TDP1): qHTS in cells in absence of CPT. Potency, µM (doses to about 46.2 µM), hits mostly inhibitors. actives 15% (n = 420,000). DT40 Tdp1-/- hTDP1 cells, no CPT, ATP luminescence, 48 h; also: nearly all actives have a fitted effect of over 55% in size
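Growth kinetics read by CellTiter-Glo luminescence after ≥48 hr at 37 °C. Cells: DT40 Tdp1-/- stably carrying human TDP1, 400 per well, compound exposure in the absence of CPT (DMSO vehicle).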
DT40 TDP1 CPT: qHTS for Inhibitors of human tyrosyl-DNA phosphodiesterase 1 (TDP1): qHTS in cells in presence of CPT; Potency, µM (series often up to 46.2 µM), usual class: inhibitors; actives 12% (n = 420,000); chicken DT40 Tdp1-/-;hTDP1 cells + 20 nM CPT, ATP luminescence, 48 h; also: nearly all actives have a fitted effect of over 55% in size
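Chicken DT40 Tdp1-/- cells complemented with human TDP1, 400 cells/well, exposed to compounds plus 20 nM camptothecin for at least 48 h at 37 C; viability read as ATP content by CellTiter-Glo luminescence.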
A number is an active result; i = inactive; ? = inconclusive; nt = no result given; [ ] = dose if it differs, or a comment. Unless noted, calls follow the shape of the dose curve; as a rule, active = well fitted curve in the direction sought with a large enough effect; inconclusive = small, poorly fitted or top-dose-only effect, or another doubt; inactive = no such curve, though single readings can be large; an effect the other way counts as inactive or inconclusive.

SMILES	HT1080 IDH1KD tx	HT1080-NT tox	ELG1 repair inh	IL-1B inflam inh	DT40 TDP1 no CPT	DT40 TDP1 CPT
COc1ccc(C2c3[nH]c4ccccc4c3CCN2C(=O)c2cn3ccccc3n2)c(F)c1 (stereo not drawn)	?	i	i	?	?	i
Cc1[nH]n(-c2ccccc2)c(=O)c1C(C[N+](=O)[O-])c1ccc(F)cc1 (stereo not drawn)	i	i	i	i	12µM	7.3µM
CCOC(=O)c1oc2ccc(S(=O)(=O)n3nc(-c4ccc(C)cc4)cc3N)cc2c1C	i	i	i	i	16µM	12µM
COc1ccc(CCNC(=O)C(=O)NCC2OCCN2C(=O)c2ccc(Cl)cc2)cc1OC (stereo not drawn)	i	i	?	i	i	i
CC(C)CC(=O)Nc1ccc2nc(SCC(=O)N3CCc4ccccc43)sc2c1	nt	nt	nt	nt	2.9µM	5.2µM
Cc1ccc(OCCCCCCN2CCNCC2)c(Br)c1	15µM	?	nt	-89	21µM	?
CC(C)(C)c1cc2ncnc(N3CCCCC3)c2s1	i	i	i	i	29µM	13µM
CCCCCOC(=O)c1ccc(OC(=O)c2sc3ncn(Cc4cccc(F)c4)c(=O)c3c2C)cc1	nt	nt	nt	nt	i	i
O=C1C=C(c2ccc3ncccc3c2)C[C@@H](c2ccc(Cl)cc2)C1	i	?	?	i	?	23.1µM
N#Cc1ccc(NC(=O)c2ccc3c(c2)nnn3C2CCCC2)cc1	nt	nt	nt	nt	i	i
COc1ccccc1NC(=S)N=Nc1c(O)[nH]c2ccc(Br)cc12	i	i	?	i	1.5µM	2.6µM
CCOC(=O)c1c(NC(=O)CSc2nnc(C)s2)sc2c1CCC(C)C2 (stereo not drawn)	i[9.24 µM]	i	i	i	21µM	?
COc1ccc(Cl)cc1NC(=O)CN(C)CC(=O)NCc1ccc(F)cc1	i	i	?	i	?	?
O=C(Nc1cccc(Cl)c1)OC1CCCCc2cccnc21 (stereo not drawn)	i	i	i	-79.7	?	13µM
Cc1c(C(=O)NCc2ccc3c(c2)OCO3)sc(=O)n1Cc1cccc(F)c1	i	i	nt	i	?	?
Cc1nc2cnc(N(C)C)nc2n(-c2ccccc2)c1=O	nt	nt	nt	nt	i	i
CCN(CC)S(=O)(=O)c1cc(NC(=O)c2cc(-c3ccccn3)nc3ccccc23)ccc1C	i	?	8.2µM	i	15µM	23µM
COc1ccc(-c2cnc(SCC(=O)Nc3nc(C(C)(C)C)cs3)n2Cc2ccco2)cc1	?	?	?	i	21µM	?
COc1ccccc1C(=O)NNC(=S)NC(=O)c1cc(OC)c(OC)c(OC)c1	?	i	i	i	6.51µM	18.4µM
O=C1OC(c2ccccc2)(N(Nc2ccccc2)c2ccccc2)c2ccccc21 (stereo not drawn)	i	?	nt	i	23µM	?
COc1ccccc1NNC(=O)C(O)(c1ccccc1OC)c1ccccc1OC	i	i	i	i	23µM	18µM
COc1ccc(NC(=O)CCCn2c(=O)c3cccn3c3ccccc32)c(OC)c1	nt	nt	nt	nt	10µM	13µM
COc1cc(O)c(C(CCN2CCCCC2)c2ccc3c(c2)OCO3)c(OC)c1 (stereo not drawn)	i	i	i	-81.1	?	?
COc1ccccc1-c1nnc(Nc2nc3c(OC)cccc3s2)o1	0.461µM	0.92µM	?	i	0.731µM	0.92µM
CCNc1nc(CN2CCOCC2)nc2sc3c(c12)CCC3	i	i	i	i	i	i
CC(=O)Nc1ccc(S(=O)(=O)N(C)c2ccccc2)cc1	i	i	i	i	i	i
O=C(NNS(=O)(=O)c1cccc(Cl)c1Cl)c1cccc(S(=O)(=O)N2CCOCC2)c1	i	i	i	i	i	i
